# According to article PMC12136788:
# Numbering of substitutions follows the chain as printed. Over roughly 5,800 sequences, “enrichment r” has its median near 0.68; the highest 2% begin near 11. Many of the other results were omitted from the sample, so the highest values are more common in it than they were.
# T1: UNK ZnF1-6 (called full-length) (human, UniProt Q9C0B0 30-357)
# T1 sequence: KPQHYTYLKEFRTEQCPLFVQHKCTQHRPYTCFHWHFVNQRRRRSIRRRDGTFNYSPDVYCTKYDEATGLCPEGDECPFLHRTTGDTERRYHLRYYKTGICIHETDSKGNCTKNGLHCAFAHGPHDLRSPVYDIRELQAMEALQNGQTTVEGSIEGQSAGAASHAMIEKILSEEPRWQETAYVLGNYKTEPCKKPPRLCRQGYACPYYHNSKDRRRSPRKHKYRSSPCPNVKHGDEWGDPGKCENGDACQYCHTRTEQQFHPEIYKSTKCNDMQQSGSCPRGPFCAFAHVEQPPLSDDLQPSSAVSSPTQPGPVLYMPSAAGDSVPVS
# B1: ENSG00000198589:be:win_7401|CDS|ENSG00000198589|bound_else_gene|NA|bound_elsewhere_windowed (ssRNA)
# RNA: GGGAGUUCUACAGUCCGACGAUCUUCUCAACUACUCAUAGAGCCCCAUCCUCCCAGAGGUUCUGCCAUGCAAGUGAGUCCAUUGAUGUUCACAGACAAAGCCCAGCAGGAUGUUAUCAUGGUCCUCAAGUUUCCCUCCAACUCCAACAGAGGAUUGAGCAUCA
# B2: chr5:128187618:128187661:+|3pUTR|ENSG00000064651|msi1_unk|total|mutant (ssRNA)
# RNA: GGGAGUUCUACAGUCCGACGAUCUCCUUUAUAAGUCAUUAAAAUAAUGUUUCAUCAAAUGGUUAAAUGGACCACUGGUUUCUCCGAGAAAUGUUUUCCGGCUUAAUUCAUUCAAUUGUCAAGUACACUCCGUCUUAAUACACUCAACAGAGGAUUGAGCAUCA
# B3: chr1:159061598:159062691:-|three_prime_utr|ENSG00000163568|control|control|control (ssRNA)
# RNA: GGGAGUUCUACAGUCCGACGAUCUCAAUCAGAUUGUAAGUUACCUGAAAGCUGCAGUUCACAGGCUCCUCUCUCCACCAAAUUAGGAUAGAAUAAUUGCUGGAUAAACAAAUUCAGAAUAUCAACAGAUGAUCACAAUAAACACAACAGAGGAUUGAGCAUCA
# B4: chr10:95606323:95606429:-|3pUTR|ENSG00000059573|unk|total|mutant (ssRNA)
# RNA: GGGAGUUCUACAGUCCGACGAUCCCAUGGCUGCUUUGUGUCACCUCAGUGACUUACAGUCCCCCUUGGCAUUCCGUUGGUACCCGAGCCAGUCAUCCUUAACAAAUCUUUUCACAUUUUAUUUCUUUCACAUGCCGUCAUCUUCAACAGAGGAUUGAGCAUCA
# B5: chrX:107070192:107070425:-|CDS|ENSG00000089682|control|control|control (ssRNA)
# RNA: GGGAGUUCUACAGUCCGACGAUCCGUUCUAGGAGCCAAAUGGCAGAAAAGGACUGGGAGGACCUCAACAUUUAGUAUUCUCUUAGUUUCCUUGCUUUCAGAAACAGUGUUCACAUCUUCAGCCAUGUAUGGCAUUCCCCAUCUCAACAGAGGAUUGAGCAUCA
# B6: chr10:95606323:95606429:-|3pUTR|ENSG00000059573|unk|FALSE|bound_elsewhere (ssRNA)
# RNA: B4 RNA with C73U, C74A, C83U, C84A, C134U, C135A
# Biological target: T1, UNK ZnF1-6 (called full-length)
# Assay: nsRBNS (natural sequence RNA bind-n-seq); RBNS binding buffer (assumed for nsRBNS): 25 mM Tris pH 7.5, 150 mM KCl, 3 mM MgCl2, 0.01% Triton X-100, 500 ug/ml BSA, 20 U/ml SUPERase-In, 4 C; UNK is unkempt and MSI1 is Musashi-1; names of the RNAs are library labels; protein concentration not given here; high values mean tight binding
row,Binder,binding signal
1,B1,0.555 enrichment R
2,B2,0.678 enrichment R
3,B3,1.86 enrichment R
4,B4,6.24 enrichment R
5,B5,3.69 enrichment R
6,B6,15.5 enrichment R
